Structures can show the parent of a compound that is named as a salt.
The compounds below were run on Danio rerio larvae (5 dpf) (assay: habituation (activity change first vs second 5 min of 1-s interval sound, period 17) minus DMSO control (percentage points); higher = larger habituation measure than DMSO larvae). Settings: 10 µM; exposure time: 3 h pre-incubation + 3 h imaging.
Procedure: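 Wild-type 5 dpf zebrafish larvae (n=48 per drug, 96-well plates, 28.5 °C) were exposed to Tocris FDA-approved library compounds at 10 µM (0.1% DMSO) for 3 h before and 3 h during imaging. Images were taken every 6 s during visual (moving coloured lines) and acoustic stimuli, and larvae were tracked with the DeepLabCut-based Z-LaP Tracker. Each behavioural measure is the treated-group mean minus the DMSO vehicle control mean (n=844), in percentage points. This mapping covers compounds with 4-character plate codes.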

Row | Compound | habituation
1 | CCOC(=O)c1ncn2c1CN(C)C(=O)c1cc(F)ccc1-2 [Flumazenil] | -2.62
2 | COc1cccc2c1C(=O)c1c(O)c3c(c(O)c1C2=O)C[C@@](O)(C(=O)CO)C[C@@H]3O[C@H]1C[C@H](N)[C@H](O)[C@H](C)O1 [Doxorubicin hydrochloride] | 0.248
3 | O=c1[nH]c(=O)n([C@H]2C[C@H](O)[C@@H](CO)O2)cc1C(F)(F)F [Trifluorothymidine] | 6.83
4 | Cc1nnc(C(C)C)n1C1C[C@H]2CC[C@@H](C1)N2CC[C@H](NC(=O)C1CCC(F)(F)CC1)c1ccccc1 (stereo in doubt) [Maraviroc] | 3.31
5 | Nc1cccc2c1CN(C1CCC(=O)NC1=O)C2=O (stereo not given) [Lenalidomide] | -0.218
6 | COc1cc2ncnc(Nc3ccc(F)c(Cl)c3)c2cc1OCCCN1CCOCC1 [Iressa] | 1.15
7 | CC1CNc2c(cccc2S(=O)(=O)N[C@@H](CCCNC(=N)N)C(=O)N2CC[C@@H](C)C[C@@H]2C(=O)O)C1 (stereo not given in full) [Argatroban] | -0.107
8 | Cc1cccc(CN2CCN(C(c3ccccc3)c3ccc(Cl)cc3)CC2)c1 (stereo not given) [Meclizine dihydrochloride] | -12.4
9 | CC(C)(C#N)c1cc(Cn2cncn2)cc(C(C)(C)C#N)c1 [Anastrozole] | 6.46
10 | C[C@H](Cc1cc2c(c(C(N)=O)c1)N(CCCO)CC2)NCCOc1ccccc1OCC(F)(F)F [Silodosin] | 7.86
11 | CC(=O)S[C@@H]1CC2=CC(=O)CC[C@]2(C)[C@H]2CC[C@@]3(C)[C@@H](CC[C@@]34CCC(=O)O4)[C@H]12 [Spironolactone] | 2.5
12 | COc1ccc(C[C@@H](C)NC[C@H](O)c2ccc(O)c(NC=O)c2)cc1 [Arformoterol tartrate] | -3.57
13 | Nc1ncn([C@H]2C[C@H](O)[C@@H](CO)O2)c(=O)n1 [Decitabine] | 7.42
14 | Brc1c(NC2=NCCN2)ccc2nccnc12 | -6.57
15 | Cc1ccsc1C(=CCCN1CCC[C@@H](C(=O)O)C1)c1sccc1C [Tiagabine hydrochloride] | 6.37
16 | C=C1[C@H](CO)[C@@H](O)C[C@@H]1n1cnc2c(=O)[nH]c(N)nc21 [Entecavir] | 1.2
17 | CCOC(=O)C1=C(COCCN)NC(C)=C(C(=O)OC)C1c1ccccc1Cl (stereo not given) [Amlodipine besylate] | -2.71
18 | CC(C)CN(C[C@@H](O)[C@H](Cc1ccccc1)NC(=O)O[C@H]1CO[C@H]2OCC[C@H]21)S(=O)(=O)c1ccc(N)cc1 [Darunavir] | 0.657
19 | CN1CC(=O)N2[C@H](c3ccc4c(c3)OCO4)c3[nH]c4ccccc4c3C[C@@H]2C1=O [Tadalafil] | -0.158
20 | Nc1cc(N2CCCCC2)nc(N)[n+]1[O-] [Minoxidil] | 7.65

Row | Compound | habituation
21 | CCC(C)(C)C(=O)O[C@H]1C[C@@H](C)C=C2C=C[C@H](C)[C@H](CC[C@@H]3C[C@@H](O)CC(=O)O3)[C@H]21 [Simvastatin] | -1.02
22 | CCCc1nc(C(C)(C)O)c(C(=O)O)n1Cc1ccc(-c2ccccc2-c2nnn[nH]2)cc1 [Olmesartan] | 2.6
23 | CCOC(=O)[C@H](CCc1ccccc1)N[C@H]1CCc2ccccc2N(CC(=O)O)C1=O [Benazepril hydrochloride] | 1.78
24 | Cc1ccc(O)c([C@H](CCN(C(C)C)C(C)C)c2ccccc2)c1 [Tolterodine L-tartrate] | -5.86
25 | CC(=O)O[C@H]1C(=O)[C@@]2(C)[C@H]([C@H](OC(=O)c3ccccc3)[C@]3(O)C[C@H](OC(=O)[C@H](O)[C@@H](NC(=O)c4ccccc4)c4ccccc4)C(C)=C1C3(C)C)[C@]1(OC(C)=O)CO[C@@H]1C[C@@H]2O [Taxol] | -3.28
26 | NS(=O)(=O)Cc1noc2ccccc12 [Zonisamide] | 1.66
27 | Cc1ccc(N(CC2=NCCN2)c2cccc(O)c2)cc1 [Phentolamine Mesylate] | 8.8
28 | Cn1cnc([N+](=O)[O-])c1Sc1ncnc2[nH]cnc12 [Azathioprine] | -3.52
29 | Clc1ccc(COC(Cn2ccnc2)c2ccc(Cl)cc2Cl)c(Cl)c1 (stereo not given) [Miconazole nitrate] | -11.4
30 | C[C@@H](O[C@H]1OCCN(Cc2n[nH]c(=O)[nH]2)[C@H]1c1ccc(F)cc1)c1cc(C(F)(F)F)cc(C(F)(F)F)c1 [Aprepitant] | 1.46
31 | CCc1c2c(nc3ccc(OC(=O)N4CCC(N5CCCCC5)CC4)cc13)-c1cc3c(c(=O)n1C2)COC(=O)[C@]3(O)CC | 9.09
32 | Cc1ccccc1C(=O)Nc1ccc(C(=O)N2CCCC(O)c3cc(Cl)ccc32)c(C)c1 (stereo not given) [Tolvaptan] | 2.26
33 | CNC(=O)c1ccccc1Sc1ccc2c(/C=C/c3ccccn3)n[nH]c2c1 [Axitinib] | 0.305
34 | CCc1ccc(CCOc2ccc(CC3SC(=O)NC3=O)cc2)nc1 (stereo not given) [Pioglitazone hydrochloride] | 0.765
35 | CN/C(=N\CCSCc1nc[nH]c1C)NC#N [Cimetidine] | 5.23
36 | CC(C)N(CCCCOCC(=O)NS(C)(=O)=O)c1cnc(-c2ccccc2)c(-c2ccccc2)n1 [Selexipag] | -0.762
37 | CN(C)CCc1c[nH]c2ccc(Cn3cncn3)cc12 [Rizatriptan benzoate] | -1.58
38 | CC(=O)NC[C@H]1CN(c2ccc(N3CCOCC3)c(F)c2)C(=O)O1 [Linezolid] | -3.73
39 | CC(CCc1ccc(O)cc1)NCCc1ccc(O)c(O)c1 (stereo not given) [Dobutamine hydrochloride] | 3.31
40 | Nc1nc(Cl)nc2c1ncn2[C@@H]1O[C@H](CO)[C@@H](O)[C@@H]1F [Clofarabine] | -1.06
